This test concerns ABL1(Q252H)-nonphosphorylated. To be noted: Compound Concentration (nM):1000.
For the molecule `COc1cc(/C=N/Nc2ncnc3[nH]ncc23)ccc1O` [GW578748X], the “Percent Control” value is given as 0%.

For `NS(=O)(=O)c1ccc(N/N=C2\C(=O)Nc3ccc(-c4cnco4)cc32)cc1` [GW276655], the “Percent Control” value came to 85%.

On to `CN1CCN(C(=O)c2ccc(NC(=O)Nc3ccc(N(C)c4ccnc(Nc5ccc(CS(C)(=O)=O)cc5)n4)cc3)cc2)CC1.Cl` [GW830263A], for which the “Percent Control” value stood at 6.1%.

As for `CCS(=O)(=O)c1ccc(OC)c(Nc2ncc(-c3cccc(OC)c3)o2)c1` [GW580509X], the “Percent Control” value turned out to be 6.8%.

Regarding `Cl.O=S1CCN(Cc2ccc(-c3ccc4ncnc(Nc5ccc(OCc6ccccc6)c(F)c5)c4c3)o2)CC1` [GW576924A], the “Percent Control” value is given as 100%.

`CC1=C(C(=O)Nc2ccc3[nH]ncc3c2)C(c2ccc3ccccc3c2)CC(=O)N1` (stereo not shown) [GSK270822A]: the “Percent Control” value is 50%.

Regarding `COc1ccc2c(-c3ccnc(Nc4cccc(OC(F)(F)F)c4)n3)cnn2n1` [GW810372X], the “Percent Control” value is 98%.

On to `Cl.O=C(Nc1ccc(Oc2ccc3[nH]c(NC(=O)c4ccco4)nc3c2)cc1)Nc1cc(C(F)(F)F)ccc1F` [GW683134A], for which the “Percent Control” value is listed as 5.5%.

Take `CN(C)c1cc2c(Nc3ccc4c(cnn4Cc4ccccc4)c3)ncnc2cn1` [GW282974X]: the “Percent Control” value came to 48%.

`CCS(=O)(=O)c1ccc(OC)c(Nc2ncc(-c3cccc(F)c3)o2)c1` [GW621970X]: the “Percent Control” value was 4.5%.

`COc1cc(C)c(N(C)C(=O)CN(C)C)cc1Nc1nc(Nc2cccc(F)c2C(N)=O)c2cc[nH]c2n1` [GSK2219385]: the “Percent Control” value was found to be 62%.

On to `Cl.c1ccc(Cc2nc3ccc(Nc4ncnc5ccccc45)cc3[nH]2)cc1` [GR269666A], for which the “Percent Control” value is 98%.

On to `COc1ccc2[nH]c3c4[nH]c5ccc(OC)cc5c4c4c(c3c2c1)C(=O)NC4=O` [GW296115X], for which the “Percent Control” value is listed as 28%.

In the case of `CCn1c(-c2nonc2N)nc2c(C#CC(C)(C)O)nc(OCCNC)cc21.Cl` [GSK949675], the “Percent Control” value is 100%.

With `CN(C)CCNC(=O)Nc1ccc(N(C)c2ccnc(Nc3ccc(CS(C)(=O)=O)cc3)n2)cc1.Cl` [GW830900A], the “Percent Control” value is listed as 47%.

Turning to `NS(=O)(=O)c1ccc(N/N=C2\C(=O)Nc3ccc(C(=O)NCCc4c[nH]cn4)cc32)cc1` [GW300660X], the “Percent Control” value turned out to be 99%.

On to `C[C@@H](Oc1cc(-n2cnc3ccc(OC4CCN(C)CC4)cc32)sc1C(N)=O)c1ccccc1Cl` [GSK579289A], for which the “Percent Control” value amounted to 46%.

For `NS(=O)(=O)c1ccc(Nc2ncc(-c3ccccc3)o2)cc1` [GW572399X], the “Percent Control” value worked out at 78%.

For the molecule `Cc1cc(O)cc(C)c1/C=C/c1cncc(C(N)=O)c1` [GW435821X], the “Percent Control” value was found to be 7.9%.

As for `COc1ccc2cc(-c3c(-c4ccncc4)nc(-c4ccc(S(C)(=O)=O)cc4C)n3C)ccc2c1` [SB-633825], the “Percent Control” value came out at 63%.

Turning to `COc1cc2ncn(-c3cc(O[C@H](C)c4ccccc4Cl)c(C(N)=O)s3)c2cc1OC` [GSK237701A], the “Percent Control” value is 46%.

For the molecule `COC(=O)Nc1nc2ccc(Oc3ccc(NC(=O)Nc4cc(C(F)(F)F)ccc4F)cc3)cc2s1.Cl` [GW693917A], the “Percent Control” value came out at 0%.

For `COc1cc2ncnc(Nc3ccc4c(cnn4Cc4ccccc4)c3)c2cc1OC.Cl` [GW282449A], the “Percent Control” value is 96%.

Regarding `C/C(Nc1ccc(S(N)(=O)=O)cc1)=C1/C(=O)Nc2ccccc21` [GW335962X], the “Percent Control” value was 76%.

In the case of `Cl.O=C(Nc1ccc(Oc2ccc3[nH]c(NC(=O)c4ccccc4)nc3c2)cc1)Nc1cc(C(F)(F)F)ccc1F` [GW709042A], the “Percent Control” value is 8%.

Regarding `CCc1ccc(Oc2nccc(-c3c(-c4ccc(F)cc4)ncn3C3CCNCC3)n2)cc1` [SB-242719], the “Percent Control” value was 68%.

Consider `COc1cc(N2CCN(C(C)C)CC2)ccc1Nc1nc(Nc2ccc(F)cc2C(=O)NC[C@@H](O)CO)c2cc[nH]c2n1` [GSK1392956A], for which the “Percent Control” value was found to be 100%.

As to `O=C(Nc1n[nH]c2nc(-c3ccc(O)cc3)c(Br)cc12)C1CC1` [SB-725317], the “Percent Control” value was 7%.

Regarding `O=C1Nc2ccc(C(=O)c3ccco3)cc2C1=Cc1cc(Cl)c(O)c(Cl)c1` [GW406108X], the “Percent Control” value came to 71%.

Take `COc1cccc(-n2ncc3c(N/N=C/c4ccncc4)ncnc32)c1` [GW784752X]: the “Percent Control” value was found to be 0%.

As to `NS(=O)(=O)c1ccc(N/N=C2\C(=O)Nc3ccc(C(=O)NCc4ccncc4)cc32)cc1` [GW300657X], the “Percent Control” value came to 78%.

For `Nc1ncnc2occ(-c3ccc(NC(=O)Nc4cc(C(F)(F)F)ccc4F)cc3)c12` [GW770249X], the “Percent Control” value was found to be 0%.

With `NS(=O)(=O)c1ccc(N/N=C2\C(=O)Nc3ccc(Cl)cc32)cc1` [GW280670X], the “Percent Control” value turned out to be 81%.

For the molecule `COc1cccc(-c2c[nH]c3c(N/N=C/c4ccncc4)ncnc23)c1` [GW814408X], the “Percent Control” value worked out at 0%.

Regarding `COc1ccccc1-c1cc(/C=C2\C(=O)Nc3ncc(Br)cc32)cc(Br)c1O` [GW442130X], the “Percent Control” value is on record as 94%.

On to `CC(C)COC(=O)c1ccc2c(c1)/C(=C/Nc1ccc(S(N)(=O)=O)cc1)C(=O)N2` [GW416981X], for which the “Percent Control” value is given as 95%.

Take `CC1=C(C(=O)Nc2ccc3[nH]ncc3c2)C(c2ccc(Cl)c(Cl)c2)CC(=O)N1` (stereo not shown) [GSK299115A]: the “Percent Control” value came out at 75%.

As for `COc1ccc(COc2ccc(Cc3cnc(N)nc3N)cc2OC)cc1` [GW632580X], the “Percent Control” value is 88%.

As for `COc1cc(C=NNc2ncnc3c2cnn3-c2ccccc2)ccc1O` [GW513184X], the “Percent Control” value was 8.4%.

In the case of `Cl.O=C(O[C@H]1CN[C@H](C#Cc2cc3ncnc(Nc4ccc5c(cnn5Cc5ccccc5)c4)c3s2)C1)N1CCOCC1` [GSK200398A], the “Percent Control” value is 84%.

The record behind these values is paper PMC7826789 (International Journal of Molecular Sciences, 2021).
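Also: KINOMEscan scanMAX binding as percent activity remaining versus control; lower means stronger binding.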
